Bioassay records (PubChem BioAssay)
Compounds with a hit are over-represented: about 20% of the library has one in this group of screens.
Pf growth 48h = inhibits P. falciparum growth in the first generation, 48 h; P. falciparum luciferase growth in erythrocytes, 48 h; Potency, µM (top dose mostly 28.7 µM), inactives show top-dose activity change, negative = inhibition, hits mostly inhibitors; 310,000 tested, 5.9% active; AID 504832; note: potency is the fitted concentration of half-maximal effect; % is set by controls: 0 for no effect and ±100 for the full control effect
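Parasite viability was followed by luminescence of a genomically integrated firefly luciferase. Cultures held 0.1% parasitemia at 2% hematocrit (final), incubated under 5% CO2 at 37 C.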
Pf growth 96h = P. falciparum growth inhibition at 96 hours; P. falciparum luciferase reporter growth, 96 h; Potency, µM (top dose mostly 28.7 µM), inactives show at the highest dose activity change, negative = inhibition, hits mostly inhibitors; 320,000 tested, 6.9% active; AID 504834; note: potency is the fitted concentration of half-maximal effect; % is set by controls: 0 for no effect and ±100 for the full control effect
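Plates of compound plus infected erythrocytes (2% hematocrit, 0.05% parasitemia final) incubate 96 hours, 37 C, 5% CO2. Detection reagent added; reduced luminescence from the parasites' luciferase reporter flags inhibition.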
CHX counter = counter-screen hit for Shiga toxin inhibitors, cycloheximide; 300,000 tested, 12% active; max response, %; AID 2314; cell reporter, cycloheximide protein synthesis inhibition counterscreen; in the data active = max response mostly above about 13%, no sharp cut-off; inactive = mostly below about 14%; note: read at 38.3 µM for the half of the compounds with a filed dose; 0% is about no effect
Shiga toxin inh = blocks Shiga toxin action in Vero cells. 290,000 tested, 9.2% active. inhibition, % at 38.7 µM. AID 2315. Vero cells, Shiga toxin protein synthesis inhibition reporter; in the data active = inhibition mostly above about 28%, no sharp cut-off; inactive = mostly below about 43%; note: 0% is about no effect
HCMV antiviral = inhibitors of human cytomegalovirus. HFF cells, HCMV-luciferase reporter, 72 h; stronger effect = lower value. activity change, negative = inhibition, % at 57.5 µM. 410,000 tested, 4.5% active; in the data active = activity change below about -60%; inconclusive = no clear call, values can overlap the other calls; inactive = above about -39%; note: % is set by controls: 0 for no effect and ±100 for the full control effect
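Two-dose cell screen: HFF monolayers treated with compounds and infected with luciferase-expressing HCMV at 1 PFU/cell, 72 h at 37C, then lysed for luciferase measurement.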
Starred values were filed as active, the others as inactive; ? = inconclusive; . = no result shown; [ ] = remark or other dose. Unless noted, calls come from the whole dose curve; as a rule, active = well fitted inhibition curve with a large enough effect; inconclusive = small, poorly fitted or top-dose-only effect, or another doubt; inactive = no such curve, though single readings can be large or run the other way.

SMILES | Pf growth 48h | Pf growth 96h | CHX counter | Shiga toxin inh | HCMV antiviral
C/C(=N\Nc1nc(C)cc(-c2ccccc2)n1)c1ccc(O)cc1 | ? | 0% | 21* | 26* | -89*
COc1cc(Cc2nccc3cc(OC)c(OC)cc23)c(S(=O)(=O)O)cc1OC | 3% | 1% | -3 | -3 | -21
COc1cccc(CNCC(O)(c2ccc(Cl)cc2)c2ccc(Cl)cc2)c1 | 6.6µM* | 1.3µM* | -4 | 57 | -3
CCOC(=O)Cc1ccc(NC(=O)c2ccc([N+](=O)[O-])cc2)cc1 | -19% | 56% | -1 | 20 | -33
O=C(Cn1nc2c(cc1=O)CCCC2)Nc1ccc(F)cc1F | . | . | . | . | 3
O=C(COc1ccc(Cl)cc1)NCc1nnc(SCC(=O)c2ccccc2)o1 | -6% | 4.1µM* | -3 | -6 | 1
CCC1CC=CC2C1C(=O)N(Cc1ccccc1)C2c1ccc2ccccc2c1 (centres undefined) | . | . | -5 | -3 | .
COc1cccc(Nc2nc(-c3ccc4c(c3)OCCO4)cs2)c1 | 93% | 418% | 53* | 103* | 20
Cc1cccc(C)c1NC(=O)C(c1ccccc1)N1CCN(C)CC1 (centres undefined) | . | . | . | . | -8
COc1ccc(-c2nc3ccccc3c(=O)n2CCOc2c(C)cccc2C)cc1 | 12µM* | -78% | -2 | 13 | -27
Cc1ccc2c(c1)nnn2C1CCN(S(C)(=O)=O)CC1 | -22% | 10% | -3 | 22 | 15
O=C(/C=C/c1ccc(Cl)cc1)NC(=S)Nc1ccc(N2CCOCC2)c(Cl)c1 | 0% | 10µM* | 0 | 61 | ?
Cc1ccc2c(c1)c1c(c(=O)n(-c3ccccc3C)c(=O)n1CC(=O)N1CCCC1)n2C | . | . | . | . | -6
Clc1ccccc1CNCCc1c[nH]c2ccccc12 | . | . | . | . | -10
OCCCCNCc1ccc(OCc2ccccc2)cc1 | 17% | 101% | 14* | 34 | -35
Cc1nc2c3ccccc3nc(NNC(=O)CCC(=O)O)n2n1 | . | . | . | . | 6
c1cc(CNc2ccc3c(c2)OCCO3)ccn1 | 106% | 8% | 53* | 83* | -40
C=CC[N+]1(CC#CCOC(c2ccccc2)c2ccccc2)CCOCC1 | ? | 2.6µM* | -2 | -8 | -16
CCCc1cc(=O)oc2c(C)c(OCC(=O)Nc3cccnc3)ccc12 | 3.3µM* | 2.3µM* | -1 | 3 | ?
CCCc1cc(C(=O)Nc2cc(C)on2)no1 | . | -33% | 13* | 61 | -3
C/C(=N\Nc1ccc(C)c(Cl)c1)c1cccnc1 | ? | -4% | 41* | 89* | 15
COC(=O)C1=C(c2cc3ccccc3s2)C[C@@H]2CC[C@H]1N2C(=O)NCc1ccc(C(F)(F)F)cc1 | . | . | . | . | -6
CNc1nc(Sc2ccc(C)cc2)cc(C(F)(F)F)n1 | ? | ? | 11 | -9 | 1
COc1ccc(CNS(=O)(=O)c2cnc(N)nc2)c(OC)c1 | . | . | . | . | -3
CCOc1ccc(-c2cc(NC(=O)c3c(F)cccc3F)c(C(=O)OC)s2)cc1 | . | . | . | . | -1
SMILES | Pf growth 48h | Pf growth 96h | CHX counter | Shiga toxin inh | HCMV antiviral
CCC(C)C(NC(N)=O)C(=O)Nc1ccc(C)c(Cl)c1 (centres undefined) | 4% | -12% | 4 | 22 | 24
CCCCOc1c(Cl)cc(C(=O)N(Cc2ccc(C)o2)C2CCS(=O)(=O)C2)cc1Cl (centres undefined) | . | . | . | . | -110*
COc1cccc(-c2nc(SCc3cccc(Br)c3)n3[nH]c(=O)cc3n2)c1 | . | . | . | . | 10
O=C(CC(=O)Nc1ccc(Br)cc1)Nc1ccc(Br)cc1 | 32% | 42% | -2 | 7 | -9
CC(C)(C)Nc1ncnc2sc(-c3ccccc3)cc12 | -23% | ? | 11 | 29 | -73*
Cc1nc2ccccc2c2nc(NC(=O)Cc3ccccc3)nn12 | 79% | . | 10 | 42* | -3
CCOc1ccc(OCCC(=O)OCC(=O)Nc2cc(S(=O)(=O)N3CCOCC3)ccc2C)cc1 | 4% | 57% | . | . | -3
CCOc1ccc(NC(=O)CSc2nc3ccccc3nc2N2CCCC2)cc1 | -17% | 12µM* | -3 | -6 | -6
COc1cc(OC)c(NS(=O)(=O)c2ccc3c(c2)NC(=O)CO3)cc1Cl | 4% | 10µM* | -8 | -5 | -23
CSc1ccccc1OCc1cc(C(=O)NCCCc2ccccc2)no1 | -13% | ? | 6 | 33 | ?
Cc1nc(SCC(=O)c2cccs2)c2oc3ccccc3c2n1 | 31% | . | 56* | 136* | 12
CCCCCCCCCC(=O)NNC(=O)c1c(O)c2ccccc2n(CC)c1=O | 11% | 329% | -3 | -12 | ?
